Inconclusive results are not listed. The source made the active and inactive calls.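 How the source made its calls, unless noted: active means RAM network inhibition above 8.4% in each of two replicates, 3 SD over the compound average; inconclusive means above 8.4% inhibition in only one replicate; inactive means 8.4% inhibition or less in each replicate.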
How the values were obtained:
[1] = reducers of endogenous Her2 protein level, primary screen, SKBR3 breast tumor cells, AlphaScreen, ATP viability (AID 461;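 active means Her2 level under about 52% in both replicate screens, with viability over 70% of control, limit read from the data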;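 on Her2 level: lower value means less Her2 protein in the cells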;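 on viability: percent of carrier control wells set as 100% viability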); details: 18-24 h, measured here: SKBR3 viability, ATP luminescence, at 10 µM
[2] = target: Receptor tyrosine-protein kinase erbB-2 (Homo sapiens) (UniProt P04626); assay: as above; details: 18-24 h, at 10 µM, stronger effect = lower value
Chain of Receptor tyrosine-protein kinase erbB-2 (Homo sapiens) (P04626 whole entry, looked up): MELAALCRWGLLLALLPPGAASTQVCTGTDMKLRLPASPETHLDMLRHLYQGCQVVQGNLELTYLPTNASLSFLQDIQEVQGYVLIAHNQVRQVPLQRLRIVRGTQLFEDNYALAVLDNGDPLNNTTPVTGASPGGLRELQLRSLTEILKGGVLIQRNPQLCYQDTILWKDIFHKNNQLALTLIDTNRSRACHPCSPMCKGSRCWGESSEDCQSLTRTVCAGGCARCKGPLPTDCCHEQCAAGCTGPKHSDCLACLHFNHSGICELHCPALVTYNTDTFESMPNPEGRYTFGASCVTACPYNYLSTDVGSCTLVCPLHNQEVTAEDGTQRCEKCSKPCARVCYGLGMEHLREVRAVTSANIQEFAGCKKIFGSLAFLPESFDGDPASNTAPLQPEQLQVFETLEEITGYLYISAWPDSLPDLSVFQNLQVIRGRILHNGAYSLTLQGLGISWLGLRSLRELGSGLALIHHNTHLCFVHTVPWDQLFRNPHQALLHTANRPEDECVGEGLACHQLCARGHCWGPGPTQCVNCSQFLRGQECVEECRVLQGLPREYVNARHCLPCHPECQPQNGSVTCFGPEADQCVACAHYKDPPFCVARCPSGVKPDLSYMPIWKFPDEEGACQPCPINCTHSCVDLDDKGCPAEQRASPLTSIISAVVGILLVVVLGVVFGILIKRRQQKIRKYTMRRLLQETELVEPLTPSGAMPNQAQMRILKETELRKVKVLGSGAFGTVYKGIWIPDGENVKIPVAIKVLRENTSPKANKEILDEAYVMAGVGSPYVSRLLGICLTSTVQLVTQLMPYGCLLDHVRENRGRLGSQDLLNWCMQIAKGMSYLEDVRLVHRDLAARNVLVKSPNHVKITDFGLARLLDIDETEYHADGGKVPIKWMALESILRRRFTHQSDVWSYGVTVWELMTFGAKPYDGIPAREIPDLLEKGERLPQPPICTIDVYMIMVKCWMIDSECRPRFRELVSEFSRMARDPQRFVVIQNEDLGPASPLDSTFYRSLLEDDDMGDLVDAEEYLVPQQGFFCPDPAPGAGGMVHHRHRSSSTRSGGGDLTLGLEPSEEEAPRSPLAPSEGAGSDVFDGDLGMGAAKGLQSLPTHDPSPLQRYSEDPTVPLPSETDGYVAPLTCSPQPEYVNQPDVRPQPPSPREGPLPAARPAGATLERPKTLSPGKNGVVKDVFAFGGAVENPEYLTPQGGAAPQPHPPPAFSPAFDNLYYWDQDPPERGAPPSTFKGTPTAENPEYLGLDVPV

[3] = SK-BR-3 cell growth inhibitors, pilot screen, 24 h, human (AID 572;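 active means viability at or below 10% of carrier control in both of two separate runs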;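 further: compound exposure lasted between 18 and 24 h rather than exactly 24 h; 100% = carrier-treated control wells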); details: SK-BR-3 viability, CellTiter-Glo luminescence, at 10 µM, stronger effect = lower value
[4] = HUVEC growth inhibition – cell-based, human, primary screen (AID 575;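 active means viability at or below 30% in both replicate assays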;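 further: 100% = median of untreated cell wells with 0.1% DMSO on each plate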); details: HUVEC proliferation, CellTiter-Glo luminescence, 72 h; at 10 µM; stronger effect = lower value
[5] = growth inhibitors of H69AR lung tumor, primary screen, human, duplicate replicates (AID 580;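 active means viability at or under a set limit in both replicates, limit being median viability minus 3 SD, cut at about 48% in these data, passing the limit was not always enough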;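 further: 100% = mean luminescence of untreated wells and 0% = no signal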); details: H69AR lung tumor cells viability, ATP luminescence, 72 h; at 10 µM; stronger effect = lower value
[6] = reversal of MRP1-mediated doxorubicin resistance, pilot screen, H69AR cells, doxorubicin co-treatment (AID 601;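 active means viability loss from added drug above about 55%, and viability with drug at most 40%, in both replicates, limit read from the data, passing the limit was not always enough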); details: CellTiter-Glo, 72 h, at 10 µM; for differential viability (reversal): stronger effect = higher value
[7] = 384-well plate pilot, post-Golgi transport modulator project, inhibition of yeast transport mutant growth (AID 636; in the data active means inhibition above about 31%); details: absorbance 615 nm, about 18 h, stronger effect = higher value
[8] = growth suppression of yeast trafficking mutant, preliminary HTS, modulators of trafficking downstream of Golgi apparatus project, 1536-format plate, OD 615 nm (AID 637; in the data active means inhibition above about 30%); details: yeast transport mutant growth, absorbance 615 nm, 18 h; stronger effect = higher value
[9] = OD615 S. cerevisiae growth inhibition, permissive medium, pilot counter-assay, permissive growth control for S. cerevisiae lifespan shortening project (AID 705;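 active means growth inhibition above 25% in both replicates, a cutoff set 3 SD above the mean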); details: OD615, 24 h, at 10 µM, stronger effect = higher value
[10] = Restrictive medium S. cerevisiae growth inhibition, OD615, pilot screen of yeast lifespan reduction project, restrictive growth control (AID 706;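 active means growth inhibition above a set limit, 3 SD over mean compound inhibition, in both replicates, cut at about 43% in these data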;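 further: modified DeaD lifespan yeast strain shifted to restrictive glucose medium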); details: OD615, 48 h, at 10 µM, stronger effect = higher value
[11] = viability gain of MRP-1-high H69AR cells under doxorubicin, pilot screen, MRP-1 activator project, CellTiter-Glo, duplicate (AID 807;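 active means viability increase at or above a cutoff of the median across tested compounds plus 3 SD, cut at about 8.5% in these data, passing the limit was not always enough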;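 further: compound pretreatment 18-22 h then 72 h combined with doxorubicin; 0% = doxorubicin alone and 100% = vehicle without doxorubicin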); details: H69AR viability with doxorubicin, CellTiter-Glo luminescence; at 10 µM; stronger effect = higher value
[12] = growth suppression of beta-catenin knockout HCT116, pilot screen, human colon tumor cells (AID 823;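 active means cell viability at or below a set limit in both duplicate runs, the limit being the all-compound median minus 4 SD, cut at about 23% in these data, passing the limit was not always enough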;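 further: 0% = wells killed by 20 µM Hyamine and 100% = untreated DMSO cell wells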); details: CellTiter-Glo, 60 h, at 10 µM, stronger effect = lower value
[13] = growth suppression of PTEN-deleted HCT116, pilot screen, cell-based, HCT116 clonal line, CellTiter-Glo (AID 824;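 active means viability at or below 27.92% in each of two runs, the all-compound median minus 4 SD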;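 further: 0% = 20 µM Hyamine control and 100% = vehicle cell control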); details: 60 h, at 10 µM, stronger effect = lower value
[14] = inhibitors of the yeast RAM network, pilot screen, dse1pr::URA3 reporter, 5-FOA selection (AID 869;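 active means inhibition over a set limit, the all-compound mean plus 3 SD, in both replicate runs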;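 further: 0% = DMSO wells with no growth and 100% = 10 µM 1-NA-PP1 with full growth; RAM network block rescues cells from 5-FOA so hits raise OD615 growth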); details: S. cerevisiae dse1pr::URA3 5-FOA growth, OD615, 2 d; at 10 µM; stronger effect = higher value; strain carries analog-sensitive mutant Cbk1 kinase
[15] = RAM signaling pathway blockade in yeast – S. cerevisiae, Pdr1DBD-CYC8 efflux-inhibited sensitized strain, primary screen (AID 1298);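 further: 0% = DMSO untreated cells without growth and 100% = 10 µM 1-NA-PP1 full growth; higher means more yeast growth rescued from 5-FOA killing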; details: S. cerevisiae cbk1-as DSE1-URA3 strain, 5-FOA growth OD615, 2 d; at 50 µM; stronger effect = higher value
[16] = H69AR cells + 2 uM doxorubicin, measured here: viability with 2 uM doxorubicin, stronger effect = lower value
[17] = H69AR cells, compound alone cytotoxicity

Structure (SMILES) | viability [1] | Her2 level [2] | viability [3] | viability [4] | viability [5] | differential viability (reversal) ([6]; H69AR cells + 2 uM doxorubicin) | viability [6, 16] | viability [6, 17] | inhibition [7] | inhibition [8] | growth inhibition [9] | growth inhibition [10] | viability increase [11] | viability [12] | viability [13] | inhibition [14] | RAM network inhibition [15]
CCOC(=O)N1CCN(C(=O)COc2ccc(S(=O)(=O)NC(C)C)cc2)CC1 | 96% | 105% (inactive) | 96% (inactive) | 106% (inactive) | 90.3% (inactive) | 0.365% (inactive) | 90% | 90.3% | -5.07% (inactive) | 2.33% (inactive) | -17.6% (inactive) | -20.2% (inactive) | -0.64% (inactive) | 96.2% (inactive) | 93% (inactive) | 1.71% (inactive) | 7.54% (inactive)
COC(=O)Cn1c(=NC(=O)CSCC(=O)Nc2cc(C)on2)sc2ccccc21 | 89% | 90% (inactive) | 89% (inactive) | 90.4% (inactive) | 88.5% (inactive) | 3% (inactive) | 85.5% | 88.5% | -5.07% (inactive) | -3.5% (inactive) | -6.84% (inactive) | -19.8% (inactive) | -0.92% (inactive) | 99.3% (inactive) | 96.9% (inactive) | – | 7.51% (inactive)
COc1ccc(C2c3c(oc4ccccc4c3=O)C(=O)N2c2ccc(C)cn2)cc1OC (stereo unspecified) | 83% | 126% (inactive) | 83% (inactive) | 98.6% (inactive) | 94.3% (inactive) | 23.3% (inactive) | 71% | 94.3% | -0.9% (inactive) | -7.5% (inactive) | -7.72% (inactive) | -0.265% (inactive) | -2.66% (inactive) | 89% (inactive) | 82.2% (inactive) | – | 11.6% (inactive)
CC(CCc1ccccc1)NC(=O)C1CCCN(c2nnc(-n3cccc3)s2)C1 (stereo unspecified) | 89.5% | 86.5% (inactive) | 89.5% (inactive) | 97.1% (inactive) | 82.6% (inactive) | 0.56% (inactive) | 82% | 82.6% | -0.38% (inactive) | -3.17% (inactive) | -16.5% (inactive) | 0.105% (inactive) | -1.84% (inactive) | 93.5% (inactive) | 96% (inactive) | – | 2.83% (inactive)
Cc1ccc(-c2nc3cc(NC(=O)C(C)C)ccc3o2)cc1 | 87% | 112% (inactive) | 87% (inactive) | 73.5% (inactive) | 82.4% (inactive) | -1.22% (inactive) | 83.6% | 82.4% | -1.92% (inactive) | -10.3% (inactive) | -11.2% (inactive) | -21.9% (inactive) | -5.7% (inactive) | 82.6% (inactive) | 73.5% (inactive) | 3.04% (inactive) | 5.12% (inactive)
CCCCOC(=O)Nc1nc2ccc(OC)cc2s1 | 94% | 92% (inactive) | 94% (inactive) | 92.3% (inactive) | 99.7% (inactive) | 16.4% (inactive) | 83.3% | 99.7% | -6.08% (inactive) | -6.17% (inactive) | -8.06% (inactive) | -16.4% (inactive) | 2.27% (inactive) | 96.3% (inactive) | 93.7% (inactive) | – | 7.75% (inactive)
O=C(Cn1nc(Cc2ccncc2)c2ccccc2c1=O)N1CCc2ccccc2C1 | 83% | 100% (inactive) | 83% (inactive) | 95.3% (inactive) | 96.5% (inactive) | 5.38% (inactive) | 91.1% | 96.5% | -0.27% (inactive) | -3.77% (inactive) | -1.69% (inactive) | 3.79% (inactive) | -2.78% (inactive) | 103% (inactive) | 103% (inactive) | 1.33% (inactive) | 3% (inactive)
CCOC(=O)c1ccccc1NC(=O)c1ccc2c(=O)n3c(nc2c1)CCCCC3 | 87.5% | 84.5% (inactive) | 87.5% (inactive) | 84.9% (inactive) | 84.4% (inactive) | -9.15% (inactive) | 93.5% | 84.4% | -4.53% (inactive) | 0.67% (inactive) | -5.51% (inactive) | -0.78% (inactive) | -1.73% (inactive) | 82.5% (inactive) | 81.2% (inactive) | 1.7% (inactive) | 18.8% (active)
Cc1cccc(-n2nc3c(c2NC(=O)CCC2CCCCC2)CS(=O)C3)c1C (stereo unspecified) | 95% | 94.5% (inactive) | 95% (inactive) | 86.3% (inactive) | 90.9% (inactive) | 1.55% (inactive) | 89.3% | 90.9% | -4.13% (inactive) | 1.33% (inactive) | -8.41% (inactive) | 1.94% (inactive) | -1.85% (inactive) | 91.8% (inactive) | 92.1% (inactive) | 1.02% (inactive) | 1.36% (inactive)
C=CCn1c(=O)n(CCOC)c(=O)c2sc3ccccc3c21 | 85% | 105% (inactive) | 85% (inactive) | 87.4% (inactive) | 86.8% (inactive) | -13.7% (inactive) | 100% | 86.8% | -0.53% (inactive) | 4.33% (inactive) | -13.3% (inactive) | -5.77% (inactive) | -4.03% (inactive) | 89.9% (inactive) | 86.7% (inactive) | 0.25% (inactive) | 1.71% (inactive)

Source: PubChem BioAssay
